Results on 31 molecules are retold here after PubChem BioAssay AID2410 (Southern Research Specialized Biocontainment Screening …, 2010).

The campaign covered roughly 2,500 compounds. About 2,100 (84%) were called active.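 The calls were made as follows: active = toxic compounds, whose cell viability fell below 70% of untreated control cells; inactive = the rest.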 So high a share suggests a set chosen from earlier hits. Only a sample is shown. Entries with a potency or affinity are not part of this list.

The test can be described thus: HEp-2 cell cytotoxicity, dose response, cytotoxicity control for RSV inhibitor project, HTS (AID 2410).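 Also: cells exposed to compound for six days before readout.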 The note with it: HEp-2 viability, luminescence, cytotoxicity counter-screen; series mostly up to 50 µM. On the technique in general: A counterscreen serves to expose hits that act by an unwanted route or on another target.
In the case of `CCOc1cc(/C=N/O)cc(Br)c1OCc1ccc(Cl)cc1`, the result was inactive.

On to `COc1ccc(OC)c(-n2c(SCC(=O)NCc3ccco3)nnc2-c2c[nH]c3ccccc23)c1`, for which the result was inactive.

`O=c1[nH]c(/C=C2\C=Nc3ccccc32)c(O)n1Cc1ccccc1F`: the call was inactive.

As for `COc1ccc(-c2nc[nH]c2[N+](=O)[O-])cc1`, the molecule was classed as inactive.

For the molecule `C=CCN1C(=O)N(/C=C/C)c2cccc3cccc1c23`, the molecule was classed as inactive.

For `CCOC(=O)C1=C(C)N=c2s/c(=C/c3ccc(OCC(=O)O)c(OC)c3)c(=O)n2C1c1ccc(Cl)cc1` (stereo unspecified), the molecule was classed as inactive.

Turning to `CCCC(c1nnnn1CC(=O)OCC)N(Cc1cc2c(C)cc(C)cc2[nH]c1=O)C1CCCC1` (stereo unspecified), the outcome was inactive.

`CC(=O)Nc1ccc2c(CSc3nnc(N)s3)cc(=O)oc2c1`: the result was inactive.

Take `COc1ccc(NC2c3ncccc3C(=O)N2Cc2cccs2)cc1` (stereo unspecified): the result was inactive.

In the case of `C=CCSc1nnc2nc3c(nn12)c1cc(C)ccc1n3CC=C`, the result was inactive.

Regarding `c1csc(-c2nn3c(Cn4cnc5ccccc54)nnc3s2)c1`, the call was inactive.

Take `O=C1c2ccccc2C(=O)N1CCCCN(C(=O)c1ccco1)c1ccc(Cl)cc1`: the molecule was called inactive.

Consider `NC(=O)N\N=C/C=C/C=C/c1ccc(F)cc1`, for which the outcome was inactive.

With `CNC(=S)N/N=C(\C)c1cccc(C(F)(F)F)c1`, the call was inactive.

As for `Nc1ccc(C(=O)N/N=C2\CCCc3c2[nH]c2ccccc32)cc1`, the call was inactive.

Consider `CCC(=O)N(CC(=O)Nc1sc(C)c(C)c1C(N)=O)C1CCCC1`, for which the outcome was inactive.

On to `COc1ccccc1CN1C[C@@H]2C[C@@H](c3ccc(C)c(C)c3)N3CCC[C@@]23C1=O`, for which the call was inactive.

As to `Cc1ccc(C(=O)N/C(=C\c2ccc(C(C)C)cc2)C(=O)NCCCN2CCOCC2)cc1`, the outcome was inactive.

As for `CCCC(=O)Nc1ccc(-c2nc3cc(C)c(C)cc3o2)cc1`, the result was inactive.

`Cc1ccc(-c2nc3cc(N)ccc3o2)c(C)c1`: the molecule was classed as inactive.

For `Cc1cc2nc(-c3ccc(NC(=O)C(C)C)cc3)oc2cc1C`, the molecule was classed as inactive.

As for `O=C(c1ccc(F)cc1Cl)N(c1ccccn1)C1CCCCC1`, the outcome was inactive.

For `c1csc(-c2nn3c(Cn4nnc5ccccc54)nnc3s2)c1`, the call was inactive.

On to `Cn1c(NCc2cc(Br)ccc2O)nc2ccccc21`, for which the molecule was called inactive.

As for `COc1cc(C)c2occ(/C(C)=N\O)c2c1`, the outcome was inactive.

As to `COc1cc(/C=C(\C#N)c2nc3ccccc3s2)ccc1OCC(=O)Nc1ccccc1`, the molecule was called inactive.

For the molecule `O=C(Oc1ccc(-c2cnc3ccccc3n2)cc1)c1ccco1`, the molecule was called inactive.

Consider `OCCC1CN(Cc2cccn2-c2nccs2)CCN1CCc1ccccc1` (stereo unspecified), for which the call was inactive.

Take `CS(=O)(=O)c1ccc(Cl)c(NC(=O)c2ccc3ccccc3c2)c1`: the outcome was inactive.

With `CCOC(=O)c1c(NC(=O)C2COc3ccccc3O2)sc2c1CC(C)(C)NC2(C)C` (stereo unspecified), the molecule was classed as inactive.

As to `O=C(Nc1ccccn1)C1COc2ccccc2O1` (stereo unspecified), the molecule was called inactive.
